PP5 inh – PP5 phosphatase inhibitors, primary screen, biochemical, fluorescence. Serine/threonine-protein phosphatase 5 (Homo sapiens), P53041. purified PP5c, OMFP substrate fluorescence. inhibition, % at 6.7 µM. 320,000 tested, 0.18% active;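 active means inhibition above the campaign's mean inhibition across all tested compounds plus 3 SD, cut at about 9.5% in these data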
Target sequence (P53041 whole entry, looked up): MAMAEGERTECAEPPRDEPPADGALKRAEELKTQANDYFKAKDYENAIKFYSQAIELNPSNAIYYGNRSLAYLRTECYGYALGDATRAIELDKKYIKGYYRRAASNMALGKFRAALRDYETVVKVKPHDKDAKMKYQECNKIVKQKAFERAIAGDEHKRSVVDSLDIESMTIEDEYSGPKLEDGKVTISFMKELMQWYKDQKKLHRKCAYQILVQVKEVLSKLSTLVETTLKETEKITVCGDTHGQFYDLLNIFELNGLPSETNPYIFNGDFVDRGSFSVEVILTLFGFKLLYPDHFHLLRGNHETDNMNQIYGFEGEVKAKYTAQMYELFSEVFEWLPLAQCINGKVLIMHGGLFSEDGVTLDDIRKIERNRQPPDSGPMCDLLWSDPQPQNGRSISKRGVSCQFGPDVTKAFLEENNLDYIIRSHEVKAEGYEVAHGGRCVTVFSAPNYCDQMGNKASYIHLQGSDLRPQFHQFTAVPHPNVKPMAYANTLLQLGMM
PP1 counter – PP1-alpha phosphatase inhibitors, primary screen, counter-screen for PP5 inhibitor project, biochemical, fluorescence, OMFP substrate, single point. 320,000 tested, 0.9% active. purified PP1alpha. inhibition, % at 6.7 µM. Serine/threonine-protein phosphatase PP1-alpha catalytic subunit (Homo sapiens), P62136. AID 2235, 2010;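 active means inhibition above the mean inhibition of all tested compounds plus 3 SD, computed separately for each screening campaign, cut at about 15% in these data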
CSC inhib – cancer stem cell viability inhibitors, primary screen, luminescence | cancer stem cell-like cells viability | inhibition, % at 7.5 µM | 300,000 tested, 1.1% active; in the data active means inhibition above about 75%; inconclusive means no clear call, values can overlap the other calls; tested in HMLE shEcad cells
Calb FLC – C. albicans growth inhibition with fluconazole, primary screen, CaCi-2 strain, Alamar Blue fluorescence; growth inhibition, % (concentration not given with the values); 300,000 tested, 0.57% active; C. albicans CaCi-2 (fluconazole-resistant clinical isolate) + fluconazole, 48 h;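 active means growth inhibition above about 58% in most replicates, limit read from the data, passing the limit was not always enough; inconclusive means exactly half the replicates above a set limit; inactive means most replicates below a set limit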;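 further: all wells also contain fluconazole at 8 µg/ml as a sub-toxic cotreatment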
ALR H2O2 inh – inhibitors of human ALR sulfhydryl oxidase, primary screen, biochemical, H2O2 detection, HRP-luminol luminescence, single point | purified ALR, DTT oxidation | 290,000 tested, 3.8% active | AID 485317, 2010 | inhibition, % (test concentration not listed);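 active means mean replicate inhibition above about 79%, with every replicate also reaching it, limit read from the data; inconclusive means only one of the two criteria met; inactive means mean below limit and not every replicate reaching it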
Of the large screens only hits and unclear results are named; the others gave an inactive call. Sampled rows, rich in hits. Any-hit rate of the full collection: about 5.4%.

C=C1C(=O)O[C@@H]2C[C@@H](C)[C@@H]3C=CC(=O)[C@@]3(C)[C@@H](OC(C)=O)[C@H]12	CSC inhib 85.0
CN(CC(=O)N1CCN(c2ccccc2)CC1)S(=O)(=O)c1cnc[nH]1	ALR H2O2 inh 98.0
CC(=O)Nc1ccc(S(=O)(=O)N2CCN=C2SCc2cccnc2)cc1	ALR H2O2 inh 98
CCc1oc2ccccc2c1C(=O)CCN1CCCCC1	ALR H2O2 inh 97.1
CN(C)c1cccc(NC2=CC(=[N+]3CCOCC3)CC(C)(C)C2)c1	none
COc1ccc(OC)c(S(=O)(=O)Nc2cc(C)on2)c1	none
N#Cc1cccc(NC(=O)CSc2n[nH]c(=O)[nH]c2=O)c1	none
Cc1ccc(NC(=O)CSc2ncc3ccccn23)cc1	ALR H2O2 inh 99
Cc1ccc(NC(=O)CSc2nccn2Cc2ccccc2)cc1C	ALR H2O2 inh 98
C=C(C)CNC(=S)N/N=C1\CCCCc2ccccc21	Calb FLC 93
CCOc1cc(NC(=S)N2CCC(C(N)=O)CC2)c(C(=O)OC)cc1OCC	none
COC(=O)c1ccc(NC(=O)c2ccc3c(c2)C(=O)N(Cc2cccnc2)C3=O)cc1	none
CCOc1cc(S(=O)(=O)NCc2ccccc2)c(OCC)cc1-n1cnnn1	Calb FLC 100
Cc1ccc(C(=O)/C=C/N(C)C)o1	none
COC(=O)c1ccc(/C=C/c2c(-c3ccc(OC)cc3)oc3ccccc23)cc1	CSC inhib 108.8
COc1ccc(/C=C(/NC(=O)c2ccco2)C(=O)N2CCc3ccccc32)cc1OC	none
COC(=O)C(=Cc1ccc(OCc2ccc([N+](=O)[O-])cc2)c(OC)c1)C(=O)OC	none (no result: CSC inhib, ALR H2O2 inh)
COCOc1ccc(C=O)c(O)c1	none
O=C(NC(=S)NNC(=O)[C@H]1C[C@@H]1c1ccccc1)c1ccc(F)cc1	none
c1ccc(CN2CCN(C(c3ccccc3)c3ccccc3)CC2)cc1	none
COC(=O)Cc1ccc(NC(=S)NNC(=O)c2ccccc2Br)cc1	none
Cc1ccc(Nc2nc(N)nc(CSc3nnnn3-c3ccccc3)n2)cc1	PP1 counter 16
O=C(Nc1ccc(S(=O)(=O)Nc2ccccc2)cc1)C1COc2ccccc2O1 (stereo not given)	Calb FLC inconclusive
COc1ccc(NC(=O)[C@H](Cc2c[nH]c3ccccc23)NC(=O)[C@@H]2Cc3ccccc3CN2)cc1	none
CCCCn1c(N)c(-c2nc3ccccc3o2)c2c([N+](=O)[O-])nn(CC)c(=O)c21	none (no result: ALR H2O2 inh)
O=C(NNC(=S)NC(=O)c1sc2ccccc2c1Cl)c1ccc(Cl)cc1	ALR H2O2 inh 98
CC(C)CCOc1cccc(OCC(=O)Nc2ccncc2)c1	Calb FLC 108 (no result: ALR H2O2 inh)
Cc1ccc(O)c(Nc2nc(-c3ccccc3)nc3ccccc23)c1	none
CCCn1c(SCC(=O)Nc2ccc(Cl)cc2F)nc(O)cc1=O	ALR H2O2 inh 99 (no result: PP5 inh, PP1 counter, Calb FLC)
Cc1[nH]c2ccccc2c1C(C[N+](=O)[O-])c1cccc(O)c1 (stereo not given)	ALR H2O2 inh 98 (no result: CSC inhib)
CC1=NN(c2cccc(C(=O)O)c2)C(=O)/C1=C\C=C\c1ccco1	ALR H2O2 inh 83
Cc1ccc(C(=O)Nc2cccc(-c3cn4ccccc4n3)c2)cc1	Calb FLC 94
O=C(NNC(=O)c1cccs1)c1ccc(Br)o1	ALR H2O2 inh 95.8 (no result: Calb FLC)
CC(Oc1ccc(Br)cc1)C(=O)NNC(=O)CCN1CCN(c2ccccc2)CC1 (stereo not given)	ALR H2O2 inh 95.2
CCc1ccccc1OCc1nc2ccc(S(=O)(=O)N3CCOCC3)cc2[nH]1	none (no result: ALR H2O2 inh)
CC(=O)c1ccc(NC(=O)C(NC(=O)c2ccccc2)=C(C)C)cc1	none
CCOc1ccc(N2CC(C(=O)Nc3ccccc3N3CCCC3)CC2=O)cc1 (stereo not given)	ALR H2O2 inh 94
COc1ccc(C(=O)NNC(=S)NC(=O)c2ccc(Br)o2)cc1OC	ALR H2O2 inh 85.6
COc1ccc(NC(=O)c2cc(OC)c(OC)c(OC)c2)cn1	none
O=C(Nc1ccccc1N1CCOCC1)c1cccnc1	none
CC(C)(C)c1ccc(O)c(O)c1	CSC inhib 86.3 (no result: Calb FLC)
N#CCSc1nc2ccccc2c2nc3ccccc3n12	CSC inhib 85
CCn1c(-c2cc(-c3cccc(OC)c3)nc3ccccc23)n[nH]c1=S	none
COc1cccc(-c2cc(C(=O)N3CCN(S(=O)(=O)c4ccc(Br)cc4)CC3)[nH]n2)c1	none
Cc1ccccc1CN(c1ccc(C(=O)NCc2cccnc2)cc1)S(C)(=O)=O	Calb FLC inconclusive, ALR H2O2 inh 96
COc1ccc(C(=O)NC(=S)NNC(=O)c2cnccn2)cc1OC	ALR H2O2 inh 98
